Results on 8 molecules are retold here after PubChem BioAssay (NCI).

Holding throughout (test): NCI-60 one-dose screen, 48 h (100 = growth as untreated, 0 = no growth, -100 = all killed)
Common to all, as to conditions: 10 µM unless noted

The test system of test [1] is MOLT-4 leukemia.
The subject of test [2] is SR leukemia.
In test [3] the test system is RPMI-8226 leukemia.
Test [4] has as its system OVCAR-8 ovarian.
In test [5] the test system is OVCAR-5 ovarian.
In test [6] the test system is OVCAR-4 ovarian.
Test [7] concerns SK-OV-3 ovarian.
Test [8] concerns IGROV1 ovarian.
Test [9] has as its system OVCAR-3 ovarian.
The test system of test [10] is HS 578T breast.
Test [11] deals with NCI/ADR-RES ovarian.
The subject of test [12] is T-47D breast.
In test [13] the test system is BT-549 breast.
For test [14], the system named is MDA-MB-435 melanoma.
Test [15] has as its system MCF7 breast.
In test [16] the test system is HCT-116 colon.
Test [17] has as its system HCC-2998 colon.
Test [18] concerns KM12 colon.
For test [19], the system named is SW-620 colon.

The panel holds about 83,000 compounds, 20% with a hit somewhere; the sample as a whole holds those more often.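 Cells were grown in 96-well plates and exposed to the test compound at a single concentration for 48 hours; results are reported as percent growth, with values below 10 considered active.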 A number with no mark means an inactive call. Calls of active or inactive are those of the source.

Turning to `O=C(CCCC1CCCCC1)OCC(Cl)(Cl)Cl`, the growth is 107% in test [1]; 103% in test [2]; 95.7% in [3]; 110% in test [4]; 120% in [5]; 105% in test [6]. For the same molecule, the growth was 101% in [7]; 106% in [8]; 104% in [9]; 103% in test [10]; 102% in [11]; 101% in test [12]. Moreover, the growth was 117% in [13]; 111% in test [14]; 95.5% in test [15]; 103% in test [16]; 88.4% in [17]; 105% in test [18].

Turning to `O=C(Nc1ccc([As]=[As]c2ccc(NC(=O)c3ccccc3)cc2)cc1)c1ccccc1` (centres undefined), the growth in [1] was -27.5% (active); in test [2] it was 0.482% (active); in [3] it was 13.7%; in test [4], -82.1% (active); in test [5], -89.1% (active); in [6], -43.1% (active). For the same molecule, the growth is -81.5% (active) in test [7]; -40.4% (active) in test [8]; -94% (active) in test [9]; -75.8% (active) in test [10]; -38.6% (active) in test [11]; -51.9% (active) in [12]. Moreover, the growth in test [13] is -90.4% (active); in test [14], -77.2% (active); in test [15] it was -57.7% (active); in [16] it was -92.4% (active); in test [17], -80.5% (active); in test [18] it was -80.4% (active).

In the case of `CN(C)C(=O)Oc1ccc(Br)cc1`, the growth in [1] is 102%; in [2], 100%; in test [3] it was 106%; in test [4], 106%; in [5], 106%; in test [6], 97.7%. Besides, the growth is 95.8% in test [7]; 96.7% in [8]; 106% in test [9]; 115% in test [10]; 106% in test [11]; 92.4% in [12]. Also, the growth is 103% in test [13]; 104% in test [14]; 88.7% in [15]; 103% in test [16]; 108% in [17]; 101% in test [18].

For the molecule `CCC(C)(C)[C@H](NC(=O)[C@H]1CCCCN1C)C(=O)N(C)[C@H](C[C@@H](OC(C)=O)c1nc(C(=O)N[C@@H](Cc2ccccc2)C[C@H](C)C(=O)O)cs1)C(C)C`, the growth was 15.5% in [1]; 6.11% (active) in [2]; 7.76% (active) in [3]; 14.2% in test [4]; 42.5% in test [5]; 40.4% in [6]. In addition, the growth in test [7] was 38.1%; in test [8], 17.5%; in test [9], 5.97% (active); in [10], 13.3%; in test [11], 16.8%; in [12] it was 76.7%. The growth is -34.7% (active) in test [13]; -47.2% (active) in test [14]; 23.9% in test [15]; -10% (active) in [16]; 22.2% in test [17]; 4.26% (active) in [18].

Turning to `CC(=O)ONc1ccc([N+](=O)[O-])c(C(F)(F)F)c1`, the growth in [1] was 96.4%; in [2] it was 103%; in test [3], 93.9%; in [4], 109%; in test [5], 103%; in test [6] it was 98.2%. Moreover, the growth in [7] is 94.7%; in test [8], 107%; in test [9], 104%; in test [10] it was 90.7%; in test [11] it was 101%; in test [12] it was 77.1%. Further, the growth was 92.9% in test [13]; 102% in test [19]; 93.6% in test [15]; 100% in [16]; 108% in [17]; 101% in [18].

Regarding `COc1ccc(-n2c(C)nc3cc(OC)c(OC)cc3c2=O)cc1OC`, the growth was 97.2% in test [1]; 95.5% in [2]; 104% in [3]; 102% in test [4]; 104% in test [5]; 101% in [6]. In addition, the growth in [7] was 102%; in test [8] it was 102%; in [9], 106%; in [10], 101%; in test [11] it was 102%; in test [12], 91.4%. The growth in test [13] was 102%; in [19], 105%; in [15], 91.8%; in test [16], 98.7%; in [17], 109%; in [18] it was 104%.

Regarding `O=C(CC1(O)C(=O)N(Cc2ccccc2)c2ccccc21)c1ccc(C(=O)NCC2CCC3(CC2)OOC2(CCCCC2)OO3)cc1` (centres undefined), the growth is -49.9% (active) in test [1]; -49.3% (active) in test [2]; -26.7% (active) in test [3]; -14.8% (active) in test [4]; 21% in test [5]; -36.6% (active) in test [6]. Further, the growth in test [7] is 54.3%; in [8], -41.8% (active); in test [9], -82.4% (active); in [10] it was -6.26% (active); in test [11], -47.1% (active); in [12], -39.1% (active). Besides, the growth in [13] was -31.1% (active); in test [14], -86.5% (active); in test [15], 9.78% (active); in test [16], 15.5%; in test [17], 73.4%; in test [18], -73.9% (active).

`COc1ccc2c(c1)c(-c1nc(-c3cn(C)c4ncccc34)cs1)cn2CCCCN1CCCCC1`: the growth in test [1] was -65% (active); in test [2], -54.3% (active); in test [3] it was -42% (active); in [4] it was -65.2% (active); in [5], -69.2% (active); in [6], -6.02% (active). Further, the growth is 38.5% in test [7]; -62.5% (active) in test [8]; -78.4% (active) in test [9]; 58.3% in test [10]; 5.12% (active) in test [11]; 61% in test [12]. Moreover, the growth was 85.1% in test [13]; -64.3% (active) in test [19]; -76.5% (active) in [15]; -93% (active) in test [16]; 95.3% in test [17]; -68.7% (active) in [18].
